Results filed as inconclusive are left out. A call without a number means that no potency is given here. The source made the active and inactive calls. Unless noted, the call rests on the fitted dose curve.
Assay: qHTS assay to identify small molecule antagonists of the vitamin D receptor (VDR) signaling pathway - cell viability counter screen (AID 743225; active means well fitted cell-killing curve with a large enough effect in the repeat runs; further: nearly all actives have a fitted effect of over 50% in size)
Settings: VDR-bla HEK293T viability, CellTiter-Glo luminescence, 16 h; series mostly up to 61 µM
In short: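 Cytotoxicity counter screen read by CellTiter-Glo luminescence (30 min, room temperature) in the same wells as the VDR-bla antagonist readout. HEK 293T VDR-UAS-bla cells had 16 h at 37C with compound and 3 nM (final) 1-alpha,25-dihydroxyvitamin D3, then 2 h with FRET substrate.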

Q: Which Potency does the source give for `COc1cc2nc(N(C)CCCNC(=O)C3CCCO3)nc(N)c2cc1OC` (stereo not drawn) here?
A: inactive

Q: Which Potency does the source give for `CCCCC(CC)COC(=O)CCCCCCCCC(=O)OCC(CC)CCCC` (stereo not drawn) here?
A: inactive

Q: Which Potency does the source give for `COc1ccc2cccc(CCNC(C)=O)c2c1` here?
A: inactive

Q: Which Potency does the source give for `O=C(NCC1CN(c2ccc(N3CCOCC3=O)cc2)C(=O)O1)c1ccc(Cl)s1` (stereo not drawn) here?
A: inactive

Q: With `CC1=CC=C(C(C)C)CC1` as the compound, how does the Potency read?
A: inactive

Q: Which Potency does the source give for `CC(=O)c1cccc([N+](=O)[O-])c1` here?
A: inactive

Q: Which Potency does the source give for `COc1ccc(C)cc1[N+](=O)[O-]` here?
A: inactive

Q: For `COCC(C)OC(C)=O` (stereo not drawn), which Potency is on record?
A: inactive

Q: With `CCOc1ccc(N=Nc2ccc(/C=C/c3ccc(N=Nc4ccc(OCC)cc4)cc3S(=O)(=O)O)c(S(=O)(=O)O)c2)cc1` as the compound, how does the Potency read?
A: inactive

Q: Which Potency does the source give for `CC[N+](C)(CC)CCOC(=O)C(O)(c1ccccc1)C1CCCCC1` (stereo not drawn) here?
A: inactive

Q: For `CCCCC1=NC2(CCCC2)C(=O)N1Cc1ccc(-c2ccccc2-c2nn[nH]n2)cc1`, which Potency is on record?
A: inactive

Q: With `Cc1ccc(C(C)OC(=O)C2(C)CCC(C(=O)O)C2(C)C)cc1` (stereo not drawn) as the compound, how does the Potency read?
A: inactive

Q: Which Potency does the source give for `Cc1c(N)cccc1[N+](=O)[O-]` here?
A: inactive

Q: With `COc1cc2nc(Cl)nc(N)c2cc1OC` as the compound, how does the Potency read?
A: inactive

Q: With `CCCCC(CC)COC(=O)COc1ccc(Cl)cc1Cl` (stereo not drawn) as the compound, how does the Potency read?
A: inactive

Q: For `O=C(O)c1ccccc1Cl`, which Potency is on record?
A: inactive

Q: Which viability change, negative = cytotoxic does the source give for `O=C(O)CNCC(=O)O` here?
A: -0.385% [at 6.95 µM] (inactive)

Q: Which viability change, negative = cytotoxic does the source give for `C/C(=C(\CCOP(=O)(O)O)SC(=O)c1ccccc1)N(C=O)Cc1cnc(C)nc1N` here?
A: 2.62% [at 6.95 µM] (inactive)

Q: Which Potency does the source give for `OC(C#CCN1CCCC1)(c1ccccc1)c1ccccc1` here?
A: inactive

Q: Which Potency does the source give for `C=C(C)C(=O)OCC` here?
A: inactive

Q: For `OCCN1CCN(CCCN2c3ccccc3C=Cc3ccccc32)CC1`, which Potency is on record?
A: inactive

Q: For `ClCCOCCOCCCl`, which Potency is on record?
A: inactive

Q: With `CC(CSC(=O)c1ccccc1)C(=O)N1C[C@@H](Sc2ccccc2)C[C@H]1C(=O)O` (stereo partly drawn) as the compound, how does the Potency read?
A: inactive

Assay: qHTS assay to identify small molecule agonists of the NFkB signaling pathway - cell viability counter screen (AID 1159515); further: nearly all actives have a fitted effect of over 55% in size
Settings: NFkB-bla ME-180 viability, CellTiter-Glo luminescence, 5 h; series mostly up to 61 µM
In short: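 ME-180 NFkB-bla cells, 2,000/well; overnight attach; compound 5 hr, 37 C/5% CO2; LiveBLAzer substrate 1.5 hr RT; then CellTiter-Glo in same wells, 30 min RT, luminescence read.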

Q: With `COc1cc2nc(N(C)CCCNC(=O)C3CCCO3)nc(N)c2cc1OC` (stereo not drawn) as the compound, how does the Potency read?
A: inactive

Q: For `CCCCC(CC)COC(=O)CCCCCCCCC(=O)OCC(CC)CCCC` (stereo not drawn), which Potency is on record?
A: inactive

Q: Which Potency does the source give for `CN(C)C(=O)NC1(c2ccccc2)CCN(CC[C@@]2(c3ccc(F)c(F)c3)CN(C(=O)c3ccccc3)CCO2)CC1` here?
A: inactive

Q: For `O=[N+]([O-])c1ccc(NCCO)c(OCCO)c1`, which Potency is on record?
A: inactive

Q: With `COc1ccc2cccc(CCNC(C)=O)c2c1` as the compound, how does the Potency read?
A: inactive

Q: With `O=C(NCC1CN(c2ccc(N3CCOCC3=O)cc2)C(=O)O1)c1ccc(Cl)s1` (stereo not drawn) as the compound, how does the Potency read?
A: inactive

Q: Which Potency does the source give for `CC1=CC=C(C(C)C)CC1` here?
A: inactive

Q: Which Potency does the source give for `CC(=O)c1cccc([N+](=O)[O-])c1` here?
A: inactive

Q: Which Potency does the source give for `C=CCOC(=O)CCC1CCCCC1` here?
A: inactive

Q: For `CC(=O)[O][Al]`, which Potency is on record?
A: inactive

Q: With `COc1ccc(C)cc1[N+](=O)[O-]` as the compound, how does the Potency read?
A: inactive

Q: Which Potency does the source give for `COCC(C)OC(C)=O` (stereo not drawn) here?
A: inactive

Q: For `CCOc1ccc(N=Nc2ccc(/C=C/c3ccc(N=Nc4ccc(OCC)cc4)cc3S(=O)(=O)O)c(S(=O)(=O)O)c2)cc1`, which Potency is on record?
A: inactive

Q: For `CC(C)Cc1ccc(C(C)C(=O)OCc2ccccn2)cc1` (stereo not drawn), which Potency is on record?
A: inactive

Q: With `CCOc1ccc(O)cc1` as the compound, how does the Potency read?
A: inactive

Q: With `O=C(O)c1ccco1` as the compound, how does the Potency read?
A: inactive

Q: For `CC[N+](C)(CC)CCOC(=O)C(O)(c1ccccc1)C1CCCCC1` (stereo not drawn), which Potency is on record?
A: inactive

Q: With `CCCCC1=NC2(CCCC2)C(=O)N1Cc1ccc(-c2ccccc2-c2nn[nH]n2)cc1` as the compound, how does the Potency read?
A: inactive

Q: For `Cc1ccc(C(C)OC(=O)C2(C)CCC(C(=O)O)C2(C)C)cc1` (stereo not drawn), which Potency is on record?
A: inactive

Q: For `Cc1c(N)cccc1[N+](=O)[O-]`, which Potency is on record?
A: inactive

Q: With `COc1cc2nc(Cl)nc(N)c2cc1OC` as the compound, how does the Potency read?
A: inactive

Q: With `Nc1ccccc1S(=O)(=O)c1ccccc1` as the compound, how does the Potency read?
A: inactive

Q: Which Potency does the source give for `CCCCC(CC)COC(=O)COc1ccc(Cl)cc1Cl` (stereo not drawn) here?
A: inactive

Q: With `Cn1c(=O)cc(Oc2ccc(F)cc2F)c2cnc(NCC(C)(C)O)nc21` as the compound, how does the Potency read?
A: inactive

Q: For `O=C(O)c1ccccc1Cl`, which Potency is on record?
A: inactive

Q: For `O=C(O)CNCC(=O)O`, which activity, negative = cytotoxic is on record?
A: 11.1% [at 6.95 µM] (inactive)

Q: For `C/C(=C(\CCOP(=O)(O)O)SC(=O)c1ccccc1)N(C=O)Cc1cnc(C)nc1N`, which activity, negative = cytotoxic is on record?
A: 2.97% [at 6.95 µM] (inactive)

Q: With `CC(C)(COC(=O)c1ccccc1)COC(=O)c1ccccc1` as the compound, how does the Potency read?
A: inactive

Q: For `OC(C#CCN1CCCC1)(c1ccccc1)c1ccccc1`, which Potency is on record?
A: inactive

Q: With `C=C(C)C(=O)OCC` as the compound, how does the Potency read?
A: inactive

Q: With `OCCN1CCN(CCCN2c3ccccc3C=Cc3ccccc32)CC1` as the compound, how does the Potency read?
A: inactive

Q: Which Potency does the source give for `ClCCOCCOCCCl` here?
A: inactive

Q: With `CC(CSC(=O)c1ccccc1)C(=O)N1C[C@@H](Sc2ccccc2)C[C@H]1C(=O)O` (stereo partly drawn) as the compound, how does the Potency read?
A: inactive

Q: With `Nc1c(CC(=O)O)cccc1C(=O)c1ccc(Br)cc1` as the compound, how does the Potency read?
A: inactive

Q: For `O=C(O)c1nc(Cl)c(Cl)c(Cl)c1Cl`, which Potency is on record?
A: inactive

Assay: qHTS assay to identify small molecule agonists of the endoplasmic reticulum stress response signaling pathway (AID 1159516; active means well fitted activation curve with a large enough effect in the signal ratio in the repeat runs, not every such curve was filed as active; the % refers to the signal ratio)
Settings: ESRE-bla HeLa, ER stress beta-lactamase reporter, 5 h; series mostly up to 61 µM
In short: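 HeLa ESRE-bla reporter line; cpd 5 h, 37 C/5% CO2; LiveBLAzer B/G FRET substrate 2 h RT; ex 405, em 460/530 nm.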

Q: With `COc1cc2nc(N(C)CCCNC(=O)C3CCCO3)nc(N)c2cc1OC` (stereo not drawn) as the compound, how does the Potency read?
A: inactive

Q: With `CCCCC(CC)COC(=O)CCCCCCCCC(=O)OCC(CC)CCCC` (stereo not drawn) as the compound, how does the Potency read?
A: inactive

Q: With `CN(C)C(=O)NC1(c2ccccc2)CCN(CC[C@@]2(c3ccc(F)c(F)c3)CN(C(=O)c3ccccc3)CCO2)CC1` as the compound, how does the Potency read?
A: inactive

Q: With `O=[N+]([O-])c1ccc(NCCO)c(OCCO)c1` as the compound, how does the Potency read?
A: inactive

Q: With `COc1ccc2cccc(CCNC(C)=O)c2c1` as the compound, how does the Potency read?
A: inactive

Q: For `O=C(NCC1CN(c2ccc(N3CCOCC3=O)cc2)C(=O)O1)c1ccc(Cl)s1` (stereo not drawn), which Potency is on record?
A: inactive

Q: With `CC1=CC=C(C(C)C)CC1` as the compound, how does the Potency read?
A: inactive

Q: With `CC(=O)c1cccc([N+](=O)[O-])c1` as the compound, how does the Potency read?
A: inactive

Q: Which Potency does the source give for `C=CCOC(=O)CCC1CCCCC1` here?
A: inactive

Q: Which Potency does the source give for `CC(=O)[O][Al]` here?
A: inactive

Q: With `COc1ccc(C)cc1[N+](=O)[O-]` as the compound, how does the Potency read?
A: inactive

Q: Which Potency does the source give for `COCC(C)OC(C)=O` (stereo not drawn) here?
A: inactive

Q: With `CCOc1ccc(N=Nc2ccc(/C=C/c3ccc(N=Nc4ccc(OCC)cc4)cc3S(=O)(=O)O)c(S(=O)(=O)O)c2)cc1` as the compound, how does the Potency read?
A: inactive

Q: For `CC(C)Cc1ccc(C(C)C(=O)OCc2ccccn2)cc1` (stereo not drawn), which Potency is on record?
A: inactive

Q: With `CCOc1ccc(O)cc1` as the compound, how does the Potency read?
A: inactive

Q: With `O=C(O)c1ccco1` as the compound, how does the Potency read?
A: inactive

Q: Which Potency does the source give for `CC[N+](C)(CC)CCOC(=O)C(O)(c1ccccc1)C1CCCCC1` (stereo not drawn) here?
A: inactive

Q: For `CCCCC1=NC2(CCCC2)C(=O)N1Cc1ccc(-c2ccccc2-c2nn[nH]n2)cc1`, which Potency is on record?
A: inactive

Q: For `Cc1ccc(C(C)OC(=O)C2(C)CCC(C(=O)O)C2(C)C)cc1` (stereo not drawn), which Potency is on record?
A: inactive

Q: For `Cc1c(N)cccc1[N+](=O)[O-]`, which Potency is on record?
A: inactive

Q: Which Potency does the source give for `COc1cc2nc(Cl)nc(N)c2cc1OC` here?
A: inactive

Q: Which Potency does the source give for `Nc1ccccc1S(=O)(=O)c1ccccc1` here?
A: inactive

Q: With `CCCCC(CC)COC(=O)COc1ccc(Cl)cc1Cl` (stereo not drawn) as the compound, how does the Potency read?
A: inactive

Q: For `Cn1c(=O)cc(Oc2ccc(F)cc2F)c2cnc(NCC(C)(C)O)nc21`, which Potency is on record?
A: inactive

Q: Which Potency does the source give for `O=C(O)c1ccccc1Cl` here?
A: inactive

Q: Which activation does the source give for `O=C(O)CNCC(=O)O` here?
A: -0.0292% [at 6.95 µM] (inactive)

Q: With `C/C(=C(\CCOP(=O)(O)O)SC(=O)c1ccccc1)N(C=O)Cc1cnc(C)nc1N` as the compound, how does the activation read?
A: -0.946% [at 6.95 µM] (inactive)

Q: Which Potency does the source give for `CC(C)(COC(=O)c1ccccc1)COC(=O)c1ccccc1` here?
A: inactive

Q: With `OC(C#CCN1CCCC1)(c1ccccc1)c1ccccc1` as the compound, how does the Potency read?
A: inactive

Q: Which Potency does the source give for `C=C(C)C(=O)OCC` here?
A: inactive

Q: With `OCCN1CCN(CCCN2c3ccccc3C=Cc3ccccc32)CC1` as the compound, how does the Potency read?
A: inactive

Q: Which Potency does the source give for `ClCCOCCOCCCl` here?
A: inactive

Q: For `CC(CSC(=O)c1ccccc1)C(=O)N1C[C@@H](Sc2ccccc2)C[C@H]1C(=O)O` (stereo partly drawn), which Potency is on record?
A: inactive

Q: For `Nc1c(CC(=O)O)cccc1C(=O)c1ccc(Br)cc1`, which Potency is on record?
A: inactive

Q: With `O=C(O)c1nc(Cl)c(Cl)c(Cl)c1Cl` as the compound, how does the Potency read?
A: inactive
